Assay results published in PubChem BioAssay AID1159580 (chemical genetic matrix, 2015).
Several values for one entry are separate records, joined by “and”; a condition that tells them apart may be missing. Equal values may be shown once. Among all 5,500 compounds or so, about 2,000 (36%) were called active. Roughly 18% stayed inconclusive and do not appear here. No stated cut-off is given here; in the data, active means normalized growth mostly below about 0.91 (no sharp cut-off); inconclusive means no clear call, values can overlap the other calls; inactive means mostly above about 0.92. Some of the results follow.

Assay: chemical genetic growth profiling, strain panel (AID 1159580);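 further: tested at 20 µM; growth read once vehicle control cultures reached saturation at 30 °C; 1 = growth at the plate median or of vehicle wells; lower values mean less growth of the strain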
Settings: S. cerevisiae deletion strains, growth OD

Measured: normalized growth

COc1ccc(OC)c(C(O)CNC(=O)CN)c1 (stereo not given)
inactive: locus YAL021C, strain ccr4, active compounds read low 0.984 | locus YAL026C, strain drs2, active compounds read low 1 | locus YAL030W, strain snc1, active compounds read low 1.01 | locus YBL061C, strain skt5, active compounds read low 1.01 | locus YBR009C, strain hhf1, active compounds read low 1 | locus YBR021W, strain FUR4, active compounds read low 1.02 | locus YBR023C, strain chs3, active compounds read low 1 | locus YBR171W, strain sec66, active compounds read low 1.02 | locus YBR229C, strain ROT2, active compounds read low 0.961 | locus YBR231C, strain swc5, active compounds read low 1 | locus YBR279W, strain paf1, active compounds read low 1.01 | locus YCL011C, strain gbp2, active compounds read low 1.01 | locus YCL016C, strain dcc1, active compounds read low 1.01 | locus YCL029C, strain bik1, active compounds read low 0.987 | locus YCL061C, strain MRC1, active compounds read low 1.01 | locus YCL069W, strain vba3, active compounds read low 1.01 | locus YCR088W, strain abp1, active compounds read low 0.996 | locus YDL005C, strain med2, active compounds read low 1 | locus YDL035C, strain GPR1, active compounds read low 0.986 | locus YDL040C, strain nat1, active compounds read low 0.997 | locus YDL074C, strain BRE1, active compounds read low 0.962 | locus YDL101C, strain DUN1, active compounds read low 0.987 | locus YDL134C, strain PPH21, active compounds read low 1 | locus YDL185W, strain tfp1, active compounds read low 0.979 | locus YDL192W, strain arf1, active compounds read low 0.964 | locus YDR001C, strain nth1, active compounds read low 0.997 | locus YDR069C, strain doa4, active compounds read low 1 | locus YDR101C, strain arx1, active compounds read low 0.98 | locus YDR137W, strain rgp1, active compounds read low 1.01 | locus YDR150W, strain NUM1, active compounds read low 0.993 | locus YDR159W, strain sac3, active compounds read low 0.989 | locus YDR162C, strain NBP2, active compounds read low 0.983 | locus YDR195W, strain ref2 0.977 | locus YDR297W, strain sur2, active compounds read low 1 | locus YDR318W, strain mcm21, active compounds read low 0.982 | locus YDR334W, strain swr1, active compounds read low 1.01 | locus YDR335W, strain msn5, active compounds read low 1 | locus YDR388W, active compounds read low 0.983 | locus YDR392W, strain spt3, active compounds read low 1.02 | locus YDR502C, strain sam2, active compounds read low 0.981 | locus YEL003W, strain gim4, active compounds read low 0.998 | locus YEL037C, strain rad23, active compounds read low 1 | locus YEL061C, strain CIN8 (second series), active compounds read low 1.01 | locus YEL061C, strain CIN8, active compounds read low 0.979 | locus YER015W, strain faa2, active compounds read low 1.02 | locus YER016W, strain bim1, active compounds read low 1 | locus YER110C, active compounds read low 0.973 | locus YER111C, strain swi4, active compounds read low 1.01 | locus YER155C, strain BEM2 (second series), active compounds read low 1.01 | locus YER155C, strain BEM2, active compounds read low 1 | locus YER167W, strain BCK2, active compounds read low 1.01 | locus YFR010W, strain ubp6, active compounds read low 1.01 | locus YGL078C, strain dbp3, active compounds read low 0.974 | locus YGL086W, strain mad1, active compounds read low 0.979 | locus YGL167C, strain pmr1, active compounds read low 0.995 | locus YGL173C, strain kem1, active compounds read low 0.995 | locus YGL227W, strain vid30, active compounds read low 1 | locus YGL240W, strain doc1, active compounds read low 1.02 | locus YGL248W, strain PDE1, active compounds read low 0.967 | locus YGL253W, strain hxk2, active compounds read low 1.02 | locus YGR135W, strain pre9, active compounds read low 0.999 | locus YGR229C, strain SMI1, active compounds read low 0.99 | locus YGR252W, strain gcn5, active compounds read low 0.956 | locus YHR013C, strain ard1, active compounds read low 1.01 | locus YHR027C, strain rpn1, active compounds read low 0.999 | locus YHR030C, strain SLT2, active compounds read low 1 | locus YHR079C, strain IRE1 (second series), active compounds read low 0.991 | locus YHR079C, strain IRE1, active compounds read low 1.01 | locus YHR094C, strain hxt1, active compounds read low 0.978 | locus YHR129C, strain ARP1, active compounds read low 0.996 | locus YHR142W, strain chs7, active compounds read low 0.997 | locus YIL066C, strain RNR3, active compounds read low 0.969 | locus YIL073C, strain SPO22, active compounds read low 0.985 | locus YIL125W, strain kgd1, active compounds read low 0.975 | locus YIR030C, strain dcg1, active compounds read low 0.986 | locus YJL092W, strain hpr5, active compounds read low 1.01 | locus YJL095W, strain BCK1 (second series), active compounds read low 1 | locus YJL095W, strain BCK1, active compounds read low 0.975 and 1.03 | locus YJL115W, strain asf1, active compounds read low 1 | locus YJL129C, strain trk1, active compounds read low 0.999 | locus YJL134W, strain LCB3, active compounds read low 0.991 | locus YJL154C, strain vps35, active compounds read low 0.992 | locus YJL164C, strain tpk1, active compounds read low 1 | locus YJL166W, strain qcr8, active compounds read low 1 | locus YJL168C, strain set2, active compounds read low 0.976 | locus YJL187C, strain SWE1 (second series), active compounds read low 0.958 | locus YJL187C, strain SWE1, active compounds read low 1 | locus YJR043C, strain POL32, active compounds read low 0.944 | locus YJR066W, strain TOR1, active compounds read low 1 | locus YJR075W, strain HOC1, active compounds read low 0.993
